Screens as filed in PubChem.
Only some compounds are listed: those with a hit (about 2.4% of all), similar ones and a draw of the others.
Pol kappa inh = qHTS for Inhibitors of Polymerase Kappa. 0.53% of 400,000 active. AID 588579, 2011. DNA polymerase kappa (Homo sapiens), Q9UBT6. purified Pol kappa, fluorescent DNA synthesis assay, 10 min. Potency, µM (titrated, usually from 107 µM), actives largely listed as inhibitors
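Inhibition of 10 nM Pol kappa is measured by a fluorescent read-out at 0 and 10 min following addition of 50 nM substrate (final), with a 15-min room-temperature compound preincubation.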
Pol iota inh = qHTS for Inhibitors of Polymerase Iota; DNA polymerase iota (Homo sapiens), Q9UNA4; Pol iota fluorescent replication assay, 10 min; Potency, µM (top dose mostly 115 µM), hits mostly inhibitors; 1% of 390,000 active
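Fluorescent replication assay read twice, at 0 min and 10 min after adding 50 nM (final) substrate. Enzyme (10 nM) and compounds were first incubated 15 min at room temperature; enzyme-free buffer wells were negative controls.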
Pol beta inh = qHTS Assay for Inhibitors of DNA Polymerase Beta; P06746; Pol beta primer extension/strand displacement, fluorescence kinetic; Potency, µM (highest dose often 114 µM), actives largely listed as inhibitors; 1.3% of 340,000 active; AID 485314, 2010
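Homogeneous kinetic assay of primer extension and strand displacement by 10 nM Pol beta, preincubated 15 min at room temperature with compound before 50 nM substrate (final) was added. Read at 0 and 10 min; four-parameter Hill fit.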
WRN inhibitor = qHTS for Inhibitors of WRN Helicase | WRN helicase unwinding, fluorescent forked duplex, kinetic | 0.46% of 360,000 active | Bifunctional 3'-5' exonuclease/ATP-dependent helicase WRN (Homo sapiens), Q14191 | Potency, µM (titrated, usually from 114 µM), actives largely listed as inhibitors; further: nearly all actives have a fitted effect of over 55% in size
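Screening of the MLSMR collection measured strand separation of a quenched forked DNA duplex (100 nM) by 20 nM WRN with 2 mM ATP, all final. Compounds were preincubated with enzyme 15 min at room temperature.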
Pol eta inh-1 = qHTS for Inhibitors of Polymerase Eta. DNA polymerase eta (Homo sapiens), Q9Y253. recombinant Pol eta, fluorescent DNA replication assay. Potency, µM (series often up to 114 µM), usual class: inhibitors. 1.2% of 390,000 active. AID 588591, 2011
Target sequence (Q9Y253 whole entry, looked up): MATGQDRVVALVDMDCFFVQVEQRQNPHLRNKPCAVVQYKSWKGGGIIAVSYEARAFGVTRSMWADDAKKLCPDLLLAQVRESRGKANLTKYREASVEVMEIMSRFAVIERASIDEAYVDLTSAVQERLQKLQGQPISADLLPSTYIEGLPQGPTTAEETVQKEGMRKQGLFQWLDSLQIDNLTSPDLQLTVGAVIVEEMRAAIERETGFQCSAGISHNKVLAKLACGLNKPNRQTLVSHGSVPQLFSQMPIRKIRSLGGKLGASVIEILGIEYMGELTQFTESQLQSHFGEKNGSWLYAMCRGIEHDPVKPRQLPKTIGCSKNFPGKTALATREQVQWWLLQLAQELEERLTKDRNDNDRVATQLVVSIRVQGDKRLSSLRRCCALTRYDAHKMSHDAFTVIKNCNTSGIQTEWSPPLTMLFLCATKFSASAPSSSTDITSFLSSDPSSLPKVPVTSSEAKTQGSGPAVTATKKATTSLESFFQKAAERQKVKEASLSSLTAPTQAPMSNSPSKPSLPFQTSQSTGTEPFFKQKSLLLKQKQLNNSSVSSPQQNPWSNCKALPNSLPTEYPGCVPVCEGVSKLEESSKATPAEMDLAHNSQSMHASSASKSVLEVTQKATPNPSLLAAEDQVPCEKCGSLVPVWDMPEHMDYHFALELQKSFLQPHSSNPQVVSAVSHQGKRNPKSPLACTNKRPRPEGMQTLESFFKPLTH
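Fluorescent replication assay: 50 nM final substrate added after a 15 min room-temperature compound preincubation with 10 nM enzyme. Signal taken at 0 min and again at 10 min.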
FEN1 inhibitor = qHTS Assay for the Inhibitors of Human Flap endonuclease 1 (FEN1). 0.35% of 390,000 active. P39748. Recombinant FEN1 flap cleavage, fluorescence, 15 min. AID 588795, 2011. Potency, µM (top dose mostly 114 µM), most hits filed as inhibitors; further: nearly all actives have a fitted effect of over 65% in size
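Compounds are tested as a concentration series against 10 nM FEN1; after a 15 min room-temperature preincubation, 50 nM substrate starts cleavage, with plate reads at 0 and 15 min. Normalized responses are fitted by a Hill equation.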
TbPGK inh = qHTS for inhibitors of Phosphogylcerate Kinase: Hit Validation Screen; TbPGK coupled GAPDH assay, Kinase-Glo luminescence; Potency, µM (series often up to 57.5 µM), actives largely listed as inhibitors; shares compounds with Pol kappa inh; 79% of 500 active; further: nearly all actives have a fitted effect of over 65% in size
Pol iota confirm = qHTS for Inhibitors of Polymerase Iota: Confirmatory Assay for Cherry-picked Compounds; shares compounds with Pol kappa inh; Potency, µM, actives largely listed as inhibitors; Pol iota primer extension, TAMRA/BHQ fluorescence; AID 720496, 2013; 77% of 1,500 active
Pol eta inh-2 = qHTS for Inhibitors of Polymerase Eta: Confirmatory Assay for Cherry-picked Compounds | shares compounds with Pol eta inh-1 | Pol eta primer extension, TAMRA/BHQ fluorescence, 10 min | Potency, µM, usual class: inhibitors | 64% of 2,600 active
Hits are given with their value; - = inactive; ? = inconclusive; . = not tested or not shown; [ ] = dose if it differs, or a comment. The call rests on the fitted dose curve; in most records, active means well fitted curve in the direction sought with a large enough effect; inconclusive means small, poorly fitted or top-dose-only effect, or another doubt; inactive means no such curve, though single readings can be large; an effect the other way counts as inactive or inconclusive.

SMILES | Pol kappa inh | Pol iota inh | Pol beta inh | WRN inhibitor | Pol eta inh-1 | FEN1 inhibitor | TbPGK inh | others
O=C1c2ccccc2-c2nnc(-c3ccccc3)cc21 | - | ? | - | - | - | - | 12µM
Cc1c(C(=O)N(C)C)sc2c1c(=O)n(-c1ccc(F)cc1)c(=O)n2Cc1cc(=O)n2ccccc2n1 | - | - | - | . | - | - | .
COc1cccc(-n2c(C)cc(/C=C3/C(=N)N4C(=NC3=O)SN=C4S(C)(=O)=O)c2C)c1 | - | ? | - | - | 18µM | - | . | Pol eta inh-2=?
Cn1c(N=Nc2ccccc2)nc2ccccc21 | - | - | - | - | - | - | 13µM
COc1ccc(C(=O)O/N=C(\N)c2ccccc2)cc1 | - | - | - | - | - | - | 8.2µM
CCC(CO)Oc1cc(NCc2ccc(O)cc2)c2ncn(C(C)C)c2c1 (centres undefined) | - | - | . | - | - | - | .
C/C(=N/NC(=O)c1cc(O)c(O)c(O)c1)c1ccc([N+](=O)[O-])cc1 | 13µM | ? | 1.8µM | ? | 14µM | ? | ?
CCc1ccc(NC(=O)N(CCN2CCOCC2)Cc2ccc3c(c2)CCCN3CC)cc1 | - | - | - | - | - | - | .
CN(C)c1ccc(N=Nc2nc3ccccc3n2C)cc1 | - | - | - | - | - | - | 4.6µM
COC(=O)c1ccccc1NC(=O)CCS(=O)(=O)c1ccc(Br)s1 | - | - | - | - | - | - | .
Cc1ccc(S(=O)(=O)C(CNC(=O)COc2ccccc2)c2cccs2)cc1 (centres undefined) | - | - | 13µM | . | - | - | ?
CCN(c1ccccc1)c1nnc(NC(=O)Nc2ccc(Br)cc2)s1 | - | - | - | . | - | - | .
CCOC(=O)C1=C(C)OC(=Cc2ccccc2)C1=O | . | . | . | - | - | . | .
NC(=O)NC(=O)CC1S/C(=N/N=C2\CSC(=O)N2)NC1=O (centres undefined) | - | ? | - | - | - | - | .
CCC(=O)C1=C(c2ccc(Cl)cc2)N(C(=O)CC)n2c(C)nnc2S1 | - | - | - | . | - | ? | .
O=c1c(-c2ccc(O)cc2)coc2cc(O)cc(O)c12 | - | - | ? | - | - | - | .
O=[N+]([O-])c1ccc(O/N=[N+](\[O-])N2CCN(c3ccccc3)CC2)c([N+](=O)[O-])c1 | - | ? | . | . | . | - | .
CCCSc1ccc2nc(-c3ccccc3)cn2c1 | - | - | - | - | - | - | 18µM
COc1ccc(CC(=O)NO)cc1OC | - | - | . | . | . | - | .
N/C(=N\OC(=O)c1cccs1)c1ccccc1 | - | - | - | - | - | - | 16µM
COc1ccc(N2CCN(Cc3nnc(-c4cccc(Br)c4)o3)CC2)cc1 | - | - | - | . | - | ? | .
CC1=NN2C(=N)/C(=C\c3cc(C)n(-c4cccc(C)c4)c3C)C(=O)N=C2S1 | - | - | - | - | - | - | .
COc1ccc(-c2nc3sc(CCNC(=O)C(=O)Nc4cccc(NC(C)=O)c4)c(C)n3n2)cc1 | - | - | 13µM | . | ? | - | . | Pol iota confirm=?
CCOC(=O)c1cnn(-c2ccc(OC)cc2)c1C1CCN(C(=O)OC(C)(C)C)CC1 | - | - | - | . | - | - | .
Cc1cc(/C=C(\C#N)C(=O)NCc2ccco2)c(C)n1-c1ccc(C(=O)O)cc1 | ? | 39.8µM | ? | - | 20µM | - | . | Pol iota confirm=67;Pol eta inh-2=26.9
SMILES | Pol kappa inh | Pol iota inh | Pol beta inh | WRN inhibitor | Pol eta inh-1 | FEN1 inhibitor | TbPGK inh | others
COc1cc(/C=C2\SC(=O)N(c3ccc(O)cc3)C2=O)cc(OC)c1OC | - | - | - | - | - | - | .
CC(=O)Nc1ccc(S(=O)(=O)N(C)CC(=O)OCC(=O)N2CCN(C(=O)c3ccco3)CC2)cc1 | ? | 40µM | . | -[11.6 µM] | 28µM | - | . | Pol iota confirm=?;Pol eta inh-2=76
O=C(Nc1ccc2c(c1)OCO2)C1COc2ccccc2O1 (centres undefined) | - | - | - | - | - | - | .
CC(C)N1CCC(N2CCN(C3CCCC3)CC2CCO)CC1 (centres undefined) | - | - | - | - | - | - | .
CC(=O)Nc1ccc(C(=O)/C=C/c2ccco2)cc1 | 45µM | ? | 25µM | ? | 25µM | ? | . | Pol iota confirm=?;Pol eta inh-2=38
Cc1cccc(C(=O)NC(=S)Nc2cccc3nc(C)ccc23)c1 | - | 32µM | 25µM | - | ? | - | . | Pol iota confirm=?
O=C1CC(=O)N(Cc2ccco2)C(=S)N1 | 3.2µM | ? | 7.9µM | 10µM | 3.2µM | 35µM | -
Cc1cc(C)c2cc3c(N)c(C(=O)Nc4c(C)[nH]c(=O)[nH]c4=O)sc3nc2c1 | - | ? | ? | ? | 45µM | ? | . | Pol iota confirm=?
CCCCC[C@H](O)/C=C\[C@@H]1[C@H](O)CC(=O)[C@@H]1CCCCCCC(=O)O | -[12 µM] | . | . | . | . | . | .
CCn1c(CNC(=O)C23CC4CC(CC(C4)C2)C3)nnc1SCC(=O)Nc1ccc(F)cc1 | - | - | ? | . | - | - | .
COc1ccc(C(=O)O/N=C(/C)c2cccs2)cc1 | - | - | - | - | - | - | 5.8µM
COc1ccc(NC(=O)C(Cl)=C(Cl)Cl)cn1 | - | - | - | - | - | - | .
COc1ccc(-c2cc3c(nn2)-c2ccccc2C3=O)cc1 | - | - | - | - | - | - | 4.6µM
COc1ccc(CCNC(=O)c2cnc3ccc(C)cn3c2=O)cc1OC | - | - | - | . | - | - | .
Cc1ccc(-c2cc(-c3coc4ccccc4c3=O)c3c(n2)-c2ccccc2OC3)cc1 | - | - | - | . | - | - | .
Cc1ccnc2ccc([N+](=O)[O-])cc12 | - | - | . | . | . | - | .
O=C(COC(=O)c1cccs1)NCc1ccco1 | ? | 20µM | 20µM | ? | 14.1µM | - | . | Pol iota confirm=75.2;Pol eta inh-2=84.9
CCOc1ccc(OCC(=O)Nc2nccs2)cc1 | - | - | - | - | - | - | 13µM
Cc1ccc(C)c(N2CCN(C(=O)c3cccn3-c3nnc(N4CCCCC4)s3)CC2)c1 | - | ? | - | . | - | - | .
